Screening data from PubChem.
SMN2 splice up: SMN2 splice variant enhancement; HEK293 SMN2-luciferase splicing reporter, luminescence, 30-36 h; Potency, µM (doses to about 46.1 µM), hits mostly activators; actives 2.8% (n = 210,000); further: nearly all actives have a fitted effect of over 55% in size
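qHTS luciferase splicing reporter: luminescence rises when SMN2 exon 7 is included in transfected HEK293 cells. Compound exposure lasted 30-36 h at 37C, with 4.5 mM final sodium butyrate as control, followed by a ONE-Glo read.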
Rab9 promoter act: activators of Rab9 promoter; actives 2.8% (n = 320,000); Potency, µM (highest dose often 9.22 µM), actives largely listed as activators; Huh7 Rab9 promoter-luciferase reporter, luminescence, 24 h; further: nearly all actives have a fitted effect of over 60% in size
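Using Huh7 cells stably transfected with Rab9 promoter–luciferase, compounds were incubated 24 h at 37 °C, 5% CO2; luciferase luminescence was read 10 min after reagent addition.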
FLuc counter: inhibits or activates purified firefly luciferase, miR-21 counter-screen; actives 6.9% (n = 360,000); purified FLuc, Km substrates, luminescence inhibition; P08659; Potency, µM (doses to about 57.5 µM), hits mostly inhibitors; further: nearly all actives have a fitted effect of over 55% in size
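Biochemical qHTS of compounds, final roughly 60 µM downward over six points, against 10 nM purified firefly luciferase using Km concentrations of substrates (10 uM D-luciferin, 10 uM ATP) in Tris acetate pH 7.5 buffer; luminescence output.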
ELG1 genotox: induces genotoxicity in HEK293T cells with luciferase-tagged ELG1 | HEK293T ELG1-luciferase reporter, luminescence, 16 h | Potency, µM (series often up to 46 µM), hits mostly activators | actives 1.3% (n = 330,000) | AID 504466; further: nearly all actives have a fitted effect of over 60% in size
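ELG1-luciferase HEK293T cells, 2,000/well; compound pinned in; 16 hr, 37 °C, 5% CO2; ONE-Glo, 30 min RT; luminescence on CCD imager.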
NPC1 prom act: activators of NPC1 promoter | actives 2.4% (n = 320,000) | Potency, µM (highest dose often 9.22 µM), actives largely listed as activators | Huh7 NPC1 promoter luciferase reporter, 24 h; further: nearly all actives have a fitted effect of over 60% in size
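Huh7 reporter cells (NPC1 promoter driving luciferase) are dosed with compound for 24 h at 37 °C, 5% CO2; luciferase detection reagent is then added and luminescence measured after 10 min at ambient temperature.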
ELG1 repair inh: ELG1-dependent DNA repair inhibition | Potency, µM (series often up to 46.1 µM), actives largely listed as inhibitors | HEK293T ELG1-luciferase reporter, luminescence, 16 h; DNA damage induced by 5-fluorouridine | actives 2.3% (n = 330,000) | AID 504467; further: nearly all actives have a fitted effect of over 55% in size
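Overnight (16 hr) co-exposure of 2,000 cells/well to 5-fluorouridine and compound at 37 °C preceded detection. Luciferase was quantified via ONE-Glo luminescence; loss of signal denotes inhibition.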
Numbers stand for hits; 0 = inactive; ? = inconclusive; - = no result given; [ ] = remark or other dose. Hits are enriched below; roughly 9.2% of the tested compounds scored in any of these assays. The call rests on the fitted dose curve; in most records, active means well fitted curve in the direction sought with a large enough effect; inconclusive means small, poorly fitted or top-dose-only effect, or another doubt; inactive means no such curve, though single readings can be large; an effect the other way counts as inactive or inconclusive.

SMILES	SMN2 splice up	Rab9 promoter act	FLuc counter	ELG1 genotox	NPC1 prom act	ELG1 repair inh
Cc1ccc(-c2cc3ncc4c(n3n2)-c2cc(F)ccc2OC4)cc1	0	-	0	-	-	-
Cc1ccccc1CCN(C(=O)CN1C(=O)c2ccccc2S1(=O)=O)C(C(=O)NCC1CCCO1)c1ccncc1 (stereo not drawn)	0	0	0	0	0	0
CCOc1cc(/C=C2/C(=N)N3C(=NC2=O)SN=C3S(=O)(=O)CC)ccc1OC(=O)c1ccco1	-	0	0	0	0	0
COc1ccccc1N1CCN(CCCCNS(=O)(=O)c2cccc3c(N(C)C)cccc23)CC1	0	0	-	-	0	-
COc1cc(/C=N/N=C(\N)c2nonc2N)cc(OC)c1O	-	0	9.5µM	?	0	?
Cc1ccc(CS/C(Nc2ccccc2C)=C(\C#N)C(=O)NCc2ccco2)c(C)c1	0	0	0	0	0	15µM
Cc1cc(C)n(CCc2nc(-c3cc4ccccc4o3)cs2)n1	0	0	17µM	0	0	?
CN(Cc1ccc(-n2cccn2)cc1)C(=O)c1cnn2c1NC(c1ccco1)CC2C(F)(F)F (stereo not drawn)	0	0	0	0	0	10µM
COc1ccccc1N(CC(=O)Nc1ccccc1)S(=O)(=O)c1cccs1	-	0	0	0	0	0
Cc1cc(C)n(CCN(C)Cc2nc(Cc3ccccc3F)no2)n1	-	?	4.78µM	?	?	?
C[C@@H](NC(=O)[C@@H]1Cc2ccccc2CN1)C(=O)Nc1ccc2c(c1)OCCO2	-	0	21.3µM	?	0	?
CCC(=O)N(CC)c1nc(-c2ccc(OC)cc2)cs1	0	?	15µM	0	4.5µM	?
CC(=O)c1cnc2c(-c3ccc(Cl)cc3)cnn2c1C	13µM	?	?	?	0	?
CC(=O)Nc1ccc(C(=O)Nc2cc(C)on2)cc1	-	0	0	0	0	?
O=C(Nc1ccc2c(c1)CCC2)c1ccc(F)c(S(=O)(=O)N2CCOCC2)c1	0[1.84 µM]	?	?	0	0	0
CCc1ccccc1NC(=O)c1cnc2scc(C)n2c1=O	?	0	?	0	0	?
COc1ccc(OC(=O)c2ccc3nsnc3c2)cc1	0	0	7.6µM	0	0	0
O=C(NCc1cccs1)c1cc2c(s1)CCCC2	11µM	?	12µM	21µM	?	?
Cc1cc(C)cc(OCC(=O)Nc2cccc(-c3nnc(-c4ccco4)o3)c2)c1	0	0	0	0	0	21µM
O=C(Nc1ccncc1)c1ccc(F)cc1	0	0	0	0	0	0
CC(=O)c1ccc(S(=O)(=O)N2CCN(CCOc3ccccc3)CC2)cc1	-	-	-	0	-	0
Cc1noc(C)c1COC(=O)c1cc(=O)[nH]c2ccccc12	0	0	0	0	0	0
O=C(N1CCN(c2ccccn2)CC1)C(Cl)(Cl)Cl	4µM	0	0	0	0	?
COc1cc(/C=C2/C(=N)N3C(=NC2=O)SN=C3S(C)(=O)=O)ccc1OC(=O)c1ccco1	-	0	11µM	0[9.26 µM]	0	?
Cc1c(-c2ccccc2)oc2c(C(=O)N3CCN(c4ccc([N+](=O)[O-])cc4)CC3)cccc2c1=O	0	0	0	0	0	3.3µM
SMILES	SMN2 splice up	Rab9 promoter act	FLuc counter	ELG1 genotox	NPC1 prom act	ELG1 repair inh
Cc1cc(NC(=O)c2c(F)cccc2Cl)no1	0	0	0	0	0	?
c1ccc(Nc2nc3ccccc3o2)cc1	?	2.5µM	3µM	1.8µM	2µM	?
C=CCc1c(C)nc(-c2ccccc2)nc1N/N=C(\C)c1ccccc1	0	0	16.9µM	0	0	?
Cc1ccc2c(N)c(C#N)sc2n1	?	0	0[2.3 µM]	0	0	0
O=C1c2ccccc2C(=O)N1/N=C/c1ccc(O)c(O)c1O	-	0	17µM	0	0	0
Cc1cc(NS(=O)(=O)c2c(C)[nH]c(=O)[nH]c2=O)ccc1Br	-	0	0	0	0	0
Nc1nncn1C(=O)c1cccs1	0	0	0	0	0	0
CC(C)CCC1(CCNC(C)c2cccs2)CCOC(C)(C)C1 (stereo not drawn)	-	0	0	0	0	0
O=[N+]([O-])c1ccc(C2=Nc3cc(Cl)ccc3OC2)cc1	0	0	15µM	0	0	?
